Experimental data from PubChem BioAssay AID504466 (National Center for Advancing Translational Sciences (NCATS), 2011).
Out of some 330,000 compounds screened, about 4,200 (1.3%) were called active. About 6% were inconclusive and are not listed. The full list was thinned out, with actives kept by preference. A number with no mark means an inactive call. The call rests on the fitted dose curve; in most records, active means well fitted activation curve with a large enough effect; inconclusive means small, poorly fitted or top-dose-only effect; inactive means no such curve, though single readings can be large or run the other way.

assay: qHTS screen for small molecules that induce genotoxicity in human embryonic kidney (HEK293T) cells expressing luciferase-tagged ELG1; conditions: HEK293T ELG1-luciferase reporter, luminescence, 16 h; series mostly up to 46 µM; activity change, positive = activation: at the top concentration; further: nearly all actives have a fitted effect of over 60% in size; on activity change, positive = activation: % of control where 0% means no effect
Method in brief: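 Genotoxic stress is detected as increased luminescence from luciferase-tagged ELG1 in HEK293T cells, measured with ONE-Glo after a 16 hr treatment at 37 °C.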
Potency means the concentration at half of the fitted maximal effect.

| Compound | activity change, positive = activation | Potency |
| --- | --- | --- |
| Cc1cccc(-c2noc(CCC(=O)NC3CCCC3)n2)c1 | 3.59% |  |
| COc1ccc(OCc2cc(C(=O)NCC3(C)COC3)no2)c(Cl)c1 | 12% |  |
| O=C1COc2ccc(C(=O)COC(=O)c3ccccc3Cl)cc2N1 | 0.842% |  |
| CC[C@]12c3[nH]c4cc(CCC(=O)N(C)C)ccc4c3CCN1C(=O)[C@@H](CC(=O)NCC13CC4CC(CC(C4)C1)C3)C[C@@H]2C(=O)N1CCN(C(=O)C2CC2)CC1 | -0.833% |  |
| CC(C)N(C(=O)[C@H]1C[C@H](CC(=O)NC(C)(C)C)C(=O)N2CCc3c([nH]c4ccc(Cl)cc34)[C@]12C)C(C)C | -3.2% |  |
| CN1C/C(=C/c2cccs2)C(=O)/C(=C\c2cccs2)C1 | -2.16% |  |
| O=C(CCNC(=O)c1ccccc1Cl)NCc1ccco1 | 0.628% |  |
| COc1ccccc1Cc1nc(-c2ccc(C)cc2)no1 |  | 18.4 µM (active) |
| Cc1nc2ccc(S(=O)(=O)N(C)CC(=O)NC(C)c3ccccc3)cc2s1 (stereo not given) | -0.605% |  |
| COc1ccc(S(=O)(=O)N(C)C[C@H]2Oc3c(NC(=O)Nc4ccc5c(c4)OCO5)cccc3C(=O)N([C@H](C)CO)C[C@@H]2C)cc1 | -8.42% |  |
| CN(c1ccccc1)S(=O)(=O)c1ccc(C(=O)N2CCN(c3ccccc3Cl)CC2)cc1 | -2.82% |  |
| COc1cc(/C=C2\Oc3ccc(C#Cc4ccc(O)cc4)cc3C2=O)cc(OC)c1 | 13.2% |  |
| O=C(COc1ccc([N+](=O)[O-])cc1Cl)Nc1ccc2[nH]c(=O)[nH]c2c1 | 2.56% |  |
| Cc1ccc(/C=N/NC(=O)c2cc3ccccc3cc2O)o1 | 5.35% |  |
| CCc1c(C)sc(NC(=O)c2ccc(Br)o2)c1C(=O)OC | -1.84% |  |
| Cc1cccc(C)c1Nc1nnc(SCC(=O)NCCCN2CCCC2=O)s1 | -2.8% |  |
| CN(c1ccccc1)S(=O)(=O)c1ccc(C(=O)NCCc2ccccc2)cc1 | 13.5% |  |
| Oc1cccc2ccc(/C=C/c3ccc(Br)s3)nc12 |  | 20.6 µM (active) |
| COc1ccc(CCNC(=O)COC(=O)c2ncc(Cl)c(Cl)c2Cl)cc1OC | 1.91% |  |
| O=C(Nc1ccn(Cc2ccccc2F)n1)c1ccc(COc2ccc(Cl)cc2Cl)o1 | -6.31% |  |
| Cc1ccc2c(c1)C1C[N+](C)(CC(=O)c3ccccc3)CCC1N2C(=O)c1ccccc1Cl (stereo not given) | 6.12% |  |
| O=C(Nc1ccn(Cc2ccccc2)n1)c1cccc(F)c1 |  | 23.1 µM (active) |
| CC(NC(=O)COC(=O)Cn1cc(C(F)(F)F)ccc1=O)c1ccccc1 (stereo not given) | -0.165% |  |
| CC(C)(C)OC(=O)C[C@@H]1C/C=C\C[C@@H](CC(=O)N(CCO)Cc2ccccc2)C(=O)N[C@H](Cc2ccccc2)COC1=O | -0.66% |  |
| CCCC(=O)N(CCN1CCOCC1)c1nc2ccc(OCC)cc2s1 | 0.969% [at 9.26 µM] |  |

| Compound | activity change, positive = activation | Potency |
| --- | --- | --- |
| O=C(Nc1ccccc1N1CCN(c2ccccc2)CC1)c1cccc(F)c1 | -9.53% |  |
| CCOC(=O)C1=CN(Cc2ccc(Br)cc2)S(=O)(=O)N(C)C1C (stereo not given) | 8.95% |  |
| O=C(O)c1ccccc1C(=O)Nc1nc(-c2ccccc2)cs1 | 1.21% |  |
| O=C(CSc1ccsc1[N+](=O)[O-])N1CCCCC1 | -3.05% |  |
| Cc1ccc(S(=O)(=O)NCC(=O)NNC(=O)c2ccc(Br)cc2)cc1C | 0.75% |  |
| CCOC(=O)CCCCCC(=O)Nc1ccc2c(c1)CC(=O)N([C@@H](C)CO)C[C@H](C)[C@@H](CN(C)Cc1ccccc1)O2 | 1.2% |  |
| CCCCNc1c(-c2ccc(OC)c(Sc3ccc(OC)cc3)c2)nc2ccc(Cl)cn12 | -4.18% |  |
| O=C(CCNC(=O)c1ccccc1)NN=Cc1ccc(Br)o1 | -0.0854% |  |
| Cc1ccccc1CC1(CO)CCCN(C(=O)c2cc(-c3ccccc3)no2)C1 (stereo not given) | -1.39% |  |
| CN(C)C(=O)CCc1ccc2c3c([nH]c2c1)[C@]1(C)[C@@H](C(=O)N2CCOCC2)C[C@H](CC(=O)NCCc2ccccn2)C(=O)N1CC3 | 9.82% |  |
| O=C(Nc1ccc(NC(=O)c2ccc3c(c2)OCO3)cc1)c1cccc(Cl)c1 | 14.4% |  |
| Oc1ccccc1-c1cc(-c2ccc(Cl)cc2)n[nH]1 |  | 2.31 µM (active) |
| COc1cc(OC)cc(C(=O)NC(C(=O)N2CCC2)C(C)C)c1 (stereo not given) | -0.193% |  |
| Cc1ccc(NC(=O)c2ccc(Cl)nc2)cc1S(=O)(=O)N1CCOCC1 | -7.05% |  |
| Cc1ccc(OCC(=O)Nc2ccc(-c3nc4ncccc4o3)cc2)cc1 | 5.43% |  |
| O=C(COC(=O)c1cccnc1Cl)NC12CC3CC(CC(C3)C1)C2 | -4.16% |  |
| Cn1nnnc1SCC(=O)Nc1cccc(S(=O)(=O)N2CCCCC2)c1 | 1.1% |  |
| Cc1cc([N+](=O)[O-])ccc1NC(=O)C1CCCO1 (stereo not given) | -1.87% |  |
| CCCc1cc(=O)oc2c(C)c(OCC(=O)Nc3ccccn3)ccc12 |  | 5.17 µM (active) |
| COC(=O)[C@]1(Cc2ccccc2)N[C@H](CN(C)S(=O)(=O)c2ccc(OC(F)(F)F)cc2)[C@@H]2C(=O)N(Cc3ccccc3)C(=O)[C@@H]21 | -0.754% |  |
| COC(=O)c1ccc(NC(=O)c2ccco2)cc1 |  | 20.6 µM (active) |
| O=C(COC(=O)c1ccc2c(c1)OCCO2)NCc1ccccc1Cl | -2.4% |  |
| CCN(C[C@H]1N[C@@](CC)(C(=O)OC)[C@H]2C(=O)N(Cc3ccccc3)C(=O)[C@@H]12)S(=O)(=O)c1ccccc1 | -3.54% |  |
| C[C@H]1CN([C@@H](C)CO)C(=O)Cc2cc(NS(C)(=O)=O)ccc2O[C@@H]1CN(C)CC1CC1 | -0.237% |  |
| Cc1noc(C)c1S(=O)(=O)N(C)C[C@H]1Oc2ccc(NC(=O)C3CCCCC3)cc2C(=O)N([C@H](C)CO)C[C@@H]1C | 5.56% |  |

| Compound | activity change, positive = activation | Potency |
| --- | --- | --- |
| CC(C)(C)OC(=O)C1=C(CO)CS[C@@H]2[C@H](NC(=O)Cc3ccccc3)C(=O)N12 | 8.28% |  |
| CSc1ccc(C#N)cc1NC(=O)c1cccc(Cl)c1 | -0.357% |  |
| Cc1ccc(Cc2nc(-c3cccc(C)c3)no2)cc1 |  | 16.4 µM (active) |
| CCc1c(C)nc2cc(-c3cccs3)[nH]n2c1=O |  | 20.6 µM (active) |
| CS(=O)(=O)c1ccc2nc(NC(=O)c3ccc(Cl)nc3)sc2c1 | -1.91% |  |
| COc1c(Cl)cc(C(=O)Nc2ccc(Cl)cn2)cc1Cl | 20.8% |  |
| O=C(N[C@H]1C/C=C\C(c2ccc(F)cc2)N(Cc2ccccc2)C(=O)C1)OCC1c2ccccc2-c2ccccc21 (stereo not given in full) | -1.55% |  |
| O=C1c2ccccc2[C@@H]2C[C@@H](O)[C@H](Nc3ccccc3Cl)CCN12 | -1.05% |  |
| CCCCOc1ccc(-c2nnc(-c3ccco3)o2)cc1 |  | 3.66 µM (active) |
| Cc1cccc(-n2ncc(Cl)c(Cl)c2=O)c1 | -13.8% |  |
| CCCCCCSc1ccc(-c2nc3ccc(Cl)cn3c2NCc2ccccc2)cc1 | -2.3% |  |
| Clc1ccc2nc(CSc3ccccc3)cn2c1 |  | 0.82 µM (active) |
| Cn1nnnc1SCC(=O)Nc1sccc1C(N)=O | 4.53% |  |
| O=C(Nc1nc2cc3c(cc2s1)OCCO3)c1cccc(S(=O)(=O)N2CCOCC2)c1 | -16.4% |  |
| COc1ccc(-n2ncc3c(SCC(=O)NNC(C)=O)ncnc32)cc1 | 15.2% |  |
| Cc1ccc(-c2nc3ccccc3[nH]2)cc1N |  | 1.64 µM (active) |
| Cc1ccccc1-n1c(C)cc(/C=C2\NC(=O)NC2=O)c1C |  | 14.6 µM (active) |
| COC(=O)CCC(=O)N1CCCC(CO)(Cc2ccccc2)C1 (stereo not given) |  | 20.6 µM (active) |
| c1ccc(CCN2CN=C(Nc3nc4ccccc4o3)NC2)cc1 |  | 18.4 µM (active) |
| CCn1c2ccc(F)cc2c2nnc(SCCN3CCOCC3)nc21 | 1.96% |  |
| Nc1ncnc2c1ncn2[C@@H]1O[C@H](CNCc2cccn2-c2nccs2)[C@@H](O)[C@H]1O | 4.38% |  |
| O=C(Nc1cccc(S(=O)(=O)N2CCOCC2)c1)C12CC3CC(CC(C3)C1)C2 | -5.08% |  |
| COc1cc(C(=O)OCc2ccc([N+](=O)[O-])cc2)cc(OC)c1OC | 5.71% |  |
| COc1ccc2sc(-c3ccc(S(C)(=O)=O)cc3)c(C#Cc3cncn3C)c2c1 | 8.77% |  |
| CCOc1ncccc1C(=O)Nc1ccc2c(c1)OCCO2 | 9.61% |  |

| Compound | activity change, positive = activation | Potency |
| --- | --- | --- |
| CCc1ccc(C(=O)COC(=O)c2ccco2)cc1 |  | 23.1 µM (active) |
| O=C(Nc1nc(-c2ccc(-c3ccccc3)cc2)cs1)c1cnccn1 | 15.3% |  |
| CCC(C)c1ccc(NC(=O)COC(=O)C2CCCC2)cc1 (stereo not given) | 13.7% |  |
| CCC(C)N(C(=O)CSc1ncnc2c1cnn2-c1ccccc1)C1CCS(=O)(=O)C1 (stereo not given) | 8.25% |  |
| Cc1nc2cc(NCc3cccs3)ccc2n1C | 28.1% |  |
| O=C(COC(=O)c1cccnc1Cl)Nc1ccc(S(=O)(=O)N2CCOCC2)cc1 | 3.07% |  |
| Cc1ccc(C)c(C(C)NC(=O)C2CCCO2)c1 (stereo not given) | -2.35% |  |
| O=C(OCC(=O)N1CCN(C(=O)c2ccco2)CC1)c1c(Cl)cccc1Cl | 1.71% |  |
| O=C(Nc1cc(C(F)(F)F)ccc1Cl)c1cc2nc3c(c(C(F)(F)F)n2n1)CCCC3 |  | 8.2 µM (active) |
| Cc1ccc(SCC(=O)c2cc(C)c(OC(=S)N(C)C)c(C)c2)cc1 |  | 7.31 µM (active) |
| O=C(COC(=O)c1ccc(F)c(S(=O)(=O)N2CCOCC2)c1)NCc1ccc2c(c1)OCO2 | -1.23% |  |
| Cc1c(NC(=O)C(C)OC(=O)c2ccccc2O)c(=O)n(-c2ccccc2)n1C (stereo not given) | 1.59% |  |
| CC[C@]12c3[nH]c4ccc(Cl)cc4c3CCN1C(=O)[C@@H](CC(=O)NCCN1CCOCC1)C[C@@H]2C(=O)N1CCN(C(=O)C2CC2)CC1 | 5.63% |  |
| O=C(Nc1cccc(S(=O)(=O)Nc2ccc(Cl)cc2)c1)c1ccc2c(c1)OCCO2 | 4.3% |  |
| O=C(NCCc1ccco1)c1ccc(OCc2cn3ccccc3n2)cc1 | 9.93% |  |
| Cc1ccn2cc(-c3nonc3C)cc2c1 |  | 23.1 µM (active) |
| C#CCOCCOCCOCCNc1nc(N2CCN(C(=O)C([C@@H](C)O)n3cc([C@@H](N)CCCCN)nn3)CC2)nc(N2CCN(C(=O)[C@H](CCCCN)n3cc(CN)nn3)CC2)n1 (stereo not given in full) | -2.61% |  |
| COc1ccc(N(Cc2ccccc2)S(=O)(=O)c2cccc(C(=O)O)c2)cc1 | 0.954% |  |
| CC(C)/C=N/NC(=O)c1cc(Br)ccc1O | -0.104% |  |
| Cc1ccccc1Nc1nc(N)nc(CSc2ccccc2)n1 |  | 9.2 µM (active) |
| CCN(c1ccccc1)S(=O)(=O)c1ccc(C(=O)Nc2ccccc2OC)cc1 | -6.55% |  |
| Cc1nn(C)cc1N1C(=O)c2cccc3c(N)ccc(c23)C1=O | 4.07% |  |
| COC(=O)[C@]1(C)N[C@H](CN(C)C(=O)c2ccc(C(C)(C)C)cc2)[C@@H]2C(=O)N(C)C(=O)[C@@H]21 | 1.84% |  |
| O=C(COc1cccnc1[N+](=O)[O-])Nc1ccc(Cl)cc1F | 26.2% |  |
| COc1ccc2nc(NC(=O)c3ccc(Br)s3)sc2c1 |  | 2.82 µM (active) |
